Laboratory results reported in PubChem BioAssay (NCATS).
Results filed as inconclusive are left out. Values without a mark were called inactive. Activity calls are given as the source filed them. The call rests on the fitted dose curve; in most records, active means well fitted inhibition curve with a large enough effect; inconclusive means small, poorly fitted or top-dose-only effect; inactive means flat fitted curve, though single readings scatter.

Test: Primary qHTS for inhibitors of nuclear receptor binding SET domain protein 2 (NSD2) in an isogenic RCH-ACV NSD2 p.E1099K mutant (9B) (AID 1645876); further: nearly all actives have a fitted effect of over 70% in size
Conditions: RCH-ACV (leukaemia line) NSD2 E1099K (9B) viability, CellTiter-Glo, 72 h; series mostly up to 44.9 µM; activity change, negative = viability loss: at the top concentration
On the % scale 0 is the no-effect control and ±100 the full control effect; potency means the concentration at half of the fitted maximal effect.

Compound	Potency	activity change, negative = viability loss	outcome
CC(NCCC(c1ccccc1)c1ccccc1)c1ccccc1 (stereo unspecified)	18.8 µM (active)		
CC(C)C(=O)Nc1cccc(C(F)(F)F)c1		-23.5%	
CC(C)(C)NCC(O)COc1ccccc1OCC1CCCO1 (stereo unspecified)		7.55%	
COC(=O)CCCCC(CCSS/C(CCO)=C(\C)N(C=O)Cc1cnc(C)nc1N)SC(C)=O (stereo unspecified)		-5.89%	
CCN(CC)CC(=O)Nc1c(C)cccc1C(=O)OC		7.77%	
Cc1cccc(N(C)C(=S)Oc2ccc3c(c2)C2CCC3C2)c1 (stereo unspecified)		-49.1%	
CC(C(O)c1ccccc1)N(C)CCOC(c1ccccc1)c1ccccc1 (stereo unspecified)	16.3 µM (active)		
COC(=O)c1c(Cl)c(Cl)c(C(=O)OC)c(Cl)c1Cl		-3.06% [at 91.9 µM]	
COC(=O)c1cc(Cl)ccc1OC		-8.45%	
CCCCN(CCN(CCCC)C(=O)N1CCOCC1)C(=O)N1CCOCC1			inactive
CC(CC(C#N)(c1ccccc1)C(C)C)N(C)C (stereo unspecified)		-22.4%	
Nc1ccc([N+](=O)[O-])c(C(F)(F)F)c1		-7.83%	
COC(=O)c1cc(S(N)(=O)=O)ccc1OC		0.891%	
Oc1ccccc1-c1nnco1		2.44%	
O=C(O)c1cn(C2CC2)c2cc(Cl)c(F)cc2c1=O			inactive
OC[C@]1(O)OC[C@@H](O)[C@H](O)[C@@H]1O			inactive
C[C@@H](C1=C(CCN(C)C)Cc2ccccc21)c1ccccn1		-20.7%	
O=C(CCCl)NCc1ccccc1		-8.22%	
C/C(=N\O)[C@@H](C)NCC(C)(C)CN[C@H](C)/C(C)=N/O		-15.4%	
Nc1nc(=O)n([C@@H]2O[C@H](CO)[C@@H](O)[C@@H]2F)cc1I	1.68 µM (active)		
CC(C)NC(=O)c1ccc(C=O)cc1		0.541%	
